Experimental data published in PubChem BioAssay.
Active and inactive are the calls of the source. Unless noted, no rule for the calls is given here.

Columns and labels:
[1] = compounds binding Alexa647 anti-His antibody – biochemical, small-molecule microarray, 635 nm fluorescence, artefact control for SMM control protein annotation, primary screen (AID 1128); conditions: higher = more signal;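 also: score merges feature fluorescence with signal-to-noise for each printed compound spot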
[2] = test system: Human papillomavirus type 1a E7 protein (residues 1-88); experiment: HPV1a E7 small-molecule binders, primary screen, biochemical, small-molecule microarray, residues 1-88, 635 nm (AID 1129); conditions: small-molecule microarray binding, fluorescence 635 nm; higher = more signal
[3] = molecular target: Focal adhesion kinase 1 (Homo sapiens) (UniProt Q05397); experiment: PTK2 protein binding on printed compound slides – biochemical, small-molecule microarray, 635/667 nm fluorescence, BSA, DTT, primary screen (AID 1130); conditions: 635 nm fluorescence, higher = more signal;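 also: composite of spot emission at 667 nm and signal to noise over triplicate slides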
Chain of Focal adhesion kinase 1 (Homo sapiens) (Q05397 whole entry, looked up): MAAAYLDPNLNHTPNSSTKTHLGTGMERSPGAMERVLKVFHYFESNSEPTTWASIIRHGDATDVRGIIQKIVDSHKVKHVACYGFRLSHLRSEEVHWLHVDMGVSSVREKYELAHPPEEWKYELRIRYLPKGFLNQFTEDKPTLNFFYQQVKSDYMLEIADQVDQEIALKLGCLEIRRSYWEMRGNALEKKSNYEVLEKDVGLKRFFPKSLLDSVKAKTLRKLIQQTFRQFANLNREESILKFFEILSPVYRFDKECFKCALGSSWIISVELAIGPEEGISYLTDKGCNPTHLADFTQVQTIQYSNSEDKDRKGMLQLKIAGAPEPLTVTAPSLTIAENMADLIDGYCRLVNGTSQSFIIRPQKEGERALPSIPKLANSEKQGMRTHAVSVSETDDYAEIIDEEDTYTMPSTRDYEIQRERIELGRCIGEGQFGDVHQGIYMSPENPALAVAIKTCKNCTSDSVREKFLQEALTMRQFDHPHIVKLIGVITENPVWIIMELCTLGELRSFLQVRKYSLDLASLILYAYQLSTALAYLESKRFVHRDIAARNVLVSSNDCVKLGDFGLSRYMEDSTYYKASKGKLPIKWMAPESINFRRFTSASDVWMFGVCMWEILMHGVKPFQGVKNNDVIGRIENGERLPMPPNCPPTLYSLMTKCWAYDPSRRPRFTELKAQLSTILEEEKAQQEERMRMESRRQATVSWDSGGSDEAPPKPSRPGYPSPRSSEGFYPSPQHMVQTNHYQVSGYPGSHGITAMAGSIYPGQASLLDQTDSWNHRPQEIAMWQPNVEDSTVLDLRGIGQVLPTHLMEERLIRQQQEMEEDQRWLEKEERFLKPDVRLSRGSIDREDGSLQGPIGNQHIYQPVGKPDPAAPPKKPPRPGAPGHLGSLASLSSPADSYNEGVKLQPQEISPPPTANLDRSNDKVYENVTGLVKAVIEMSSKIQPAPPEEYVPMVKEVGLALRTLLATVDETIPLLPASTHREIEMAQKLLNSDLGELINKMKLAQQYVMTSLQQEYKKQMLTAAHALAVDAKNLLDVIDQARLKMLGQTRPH

[4] = test system: Fibrinogen (Alexa647-labelled); experiment: Alexa647-fibrinogen binding to printed small molecules – biochemical, small-molecule microarray, 635/667 nm fluorescence, artefact control for SMM control-protein annotation, profiling panel (AID 1131); conditions: fibrinogen-A647 binding fluorescence, higher = more signal;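 also: z-score merges 667 nm fluorescence with per-spot signal-to-noise over triplicate slides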
[5] = molecular target: Follistatin (Homo sapiens) (UniProt P19883); experiment: FST protein binding to printed compounds – biochemical, small-molecule microarray, 635/667 nm fluorescence, primary screen (AID 1132); conditions: 635 nm fluorescence, higher = more signal
Chain of Follistatin (Homo sapiens) (P19883 whole entry, looked up): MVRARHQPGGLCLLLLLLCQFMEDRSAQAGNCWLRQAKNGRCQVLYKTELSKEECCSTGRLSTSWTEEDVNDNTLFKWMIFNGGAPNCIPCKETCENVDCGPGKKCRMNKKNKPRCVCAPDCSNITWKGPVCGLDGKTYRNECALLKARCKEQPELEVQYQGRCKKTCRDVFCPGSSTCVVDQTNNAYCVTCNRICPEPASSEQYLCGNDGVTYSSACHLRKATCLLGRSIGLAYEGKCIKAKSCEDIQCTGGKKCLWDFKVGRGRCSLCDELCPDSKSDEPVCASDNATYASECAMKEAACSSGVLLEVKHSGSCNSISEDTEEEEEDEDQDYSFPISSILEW

[6] = molecular target: Fibroblast growth factor 2 (Homo sapiens) (UniProt P09038); experiment: basic fibroblast growth factor binding to printed compounds – biochemical, small-molecule microarray, 635/667 nm fluorescence, primary screen (AID 1133); conditions: FGF2, fluorescence 635/667, higher = more signal
Chain of Fibroblast growth factor 2 (Homo sapiens) (P09038 whole entry, looked up): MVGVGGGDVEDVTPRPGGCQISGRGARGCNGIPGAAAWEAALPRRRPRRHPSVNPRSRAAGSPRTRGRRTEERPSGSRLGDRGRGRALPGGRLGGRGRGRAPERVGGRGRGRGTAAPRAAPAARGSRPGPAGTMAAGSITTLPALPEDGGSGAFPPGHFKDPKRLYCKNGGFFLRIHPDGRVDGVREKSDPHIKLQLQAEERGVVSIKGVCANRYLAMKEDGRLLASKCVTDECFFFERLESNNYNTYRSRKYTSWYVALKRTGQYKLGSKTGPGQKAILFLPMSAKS

[7] = JC-1 mitochondrial potential readout, lung cancer cells – cell-based, A549, JC-1 fluorescence, basal, 24 h, 100 nL, profiling panel (AID 1138); conditions: higher = more signal;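 also: A549 lung adenocarcinoma cells under basal conditions with no added stimulus; test concentration not given here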
Lefty1 = Lefty1 protein binding to printed compounds – biochemical, small-molecule microarray, 635/667 nm fluorescence, primary screen (AID 1139); conditions: fluorescence 635/667, higher = more signal
[8] = test system: wheat germ agglutinin (Triticum aestivum), Alexa647-labelled; experiment: Alexa647-WGA lectin binding to printed small molecules – biochemical, small-molecule microarray, 635/667 nm fluorescence, artefact control for SMM control-protein annotation, profiling panel (AID 1140); conditions: WGA-A647 binding, 635 nm fluorescence, higher = more signal;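 also: score merges 667 nm feature emission with signal to noise over triplicate slides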
[9] = molecular target: Luciferin 4-monooxygenase (Photinus pyralis) (UniProt P08659); experiment: inhibition of purified Photinus pyralis luciferase – biochemical, luminescence, purified enzyme, 2006 set, primary screen (AID 1141); conditions: purified firefly luciferase, SteadyGlo luminescence, 30 min; higher = more signal, called active from +8 up or from −8 down;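 also: cell-free assay with purified firefly luciferase at 100 ng per well in PBS; test concentration not given here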
Chain of Luciferin 4-monooxygenase (Photinus pyralis) (P08659 whole entry, looked up): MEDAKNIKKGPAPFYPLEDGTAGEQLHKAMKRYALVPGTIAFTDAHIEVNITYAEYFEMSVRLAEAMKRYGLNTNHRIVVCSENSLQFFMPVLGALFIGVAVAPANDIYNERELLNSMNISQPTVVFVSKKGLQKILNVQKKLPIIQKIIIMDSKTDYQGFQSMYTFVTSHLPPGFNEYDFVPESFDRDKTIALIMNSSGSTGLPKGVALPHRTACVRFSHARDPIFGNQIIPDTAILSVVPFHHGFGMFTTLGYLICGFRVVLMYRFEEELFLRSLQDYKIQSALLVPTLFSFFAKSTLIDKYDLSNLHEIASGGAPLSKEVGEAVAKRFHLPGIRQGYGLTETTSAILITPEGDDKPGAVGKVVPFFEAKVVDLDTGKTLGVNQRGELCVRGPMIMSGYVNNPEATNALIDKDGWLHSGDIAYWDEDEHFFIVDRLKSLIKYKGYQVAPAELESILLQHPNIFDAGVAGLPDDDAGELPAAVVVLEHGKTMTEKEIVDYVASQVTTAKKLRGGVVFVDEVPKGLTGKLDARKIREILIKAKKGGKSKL

[10] = test system: Wnt5a (protein binding on small-molecule microarray); experiment: small molecules binding Wnt5a protein – biophysical, small-molecule microarray, 635/667 nm fluorescence, primary screen (AID 1142); conditions: 635 nm fluorescence, higher = more signal;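 also: fluorescence read at 667 nm with signal to noise per printed feature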
[11] = ATP-based viability of Huh7 replicon cells – cell-based, CellTiter-Glo luminescence, basal, 48 h, cytotoxicity control for HCV replication inhibitor project, primary screen (AID 1143); conditions: higher = more signal, called active from +8 up or from −8 down;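 also: Huh7 hepatoma cells carrying a hepatitis C replication reporter with no stimulus; test concentration not given here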
[12] = Pseudomonas biofilm growth suppression – PAO1 strain, BacTiter-Glo luminescence, LB-PBS, primary screen (AID 1144); conditions: P. aeruginosa PAO1 biofilm, 12 h, higher = more signal
[13] = basal CRE-LacZ reporter activity in PC12 – cell-based, unstimulated, primary screen (AID 1145); conditions: no forskolin, luminescence, 4.5 h, higher = more signal, called active from +8 up or from −8 down
[14] = forskolin-driven CRE-LacZ activity in PC12 – cell-based, CRE-LacZ reporter, forskolin-stimulated, primary screen (AID 1146); conditions: luminescence, 4.5 h, higher = more signal, called active from +8 up or from −8 down;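 also: PC12 cells with 6xCRE LacZ reporter stimulated by forskolin 10 µM; beta-galactosidase reporter signal reflecting CREB driven transcription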
[15] = molecular target: Streptavidin (Streptomyces avidinii) (UniProt P22629); experiment: compounds binding control protein streptavidin – biophysical, small-molecule microarray, 635/667 nm fluorescence, artefact control for SMM compound annotation, primary screen (AID 1147); conditions: higher = more signal;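 also: signal reflects streptavidin binding to arrayed compounds as a control protein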
Chain of Streptavidin (Streptomyces avidinii) (P22629 whole entry, looked up): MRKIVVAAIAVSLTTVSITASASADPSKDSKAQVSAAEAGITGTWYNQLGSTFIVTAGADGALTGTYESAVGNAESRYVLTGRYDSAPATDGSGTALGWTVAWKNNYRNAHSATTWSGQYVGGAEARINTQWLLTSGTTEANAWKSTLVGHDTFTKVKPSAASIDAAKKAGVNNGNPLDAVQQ

[16] = probe aInhba binding on compound microarray – biochemical, small-molecule microarray, 635/667 nm fluorescence, primary screen (AID 1148); conditions: higher = more signal;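 also: score merges 667nm spot fluorescence with signal-to-noise for antibody binding to printed compounds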
Torsin-1A (Homo sapiens) [17] = molecular target: Torsin-1A (Homo sapiens) (UniProt O14656); experiment: TOR1A wild-type binding on microarray – cell lysate, small-molecule microarray, lysate, 635/667 nm, primary screen (AID 1149); conditions: COS7 hTOR1A-WT lysate, 635 nm fluorescence, higher = more signal
Chain of Torsin-1A (Homo sapiens) (O14656 whole entry, looked up): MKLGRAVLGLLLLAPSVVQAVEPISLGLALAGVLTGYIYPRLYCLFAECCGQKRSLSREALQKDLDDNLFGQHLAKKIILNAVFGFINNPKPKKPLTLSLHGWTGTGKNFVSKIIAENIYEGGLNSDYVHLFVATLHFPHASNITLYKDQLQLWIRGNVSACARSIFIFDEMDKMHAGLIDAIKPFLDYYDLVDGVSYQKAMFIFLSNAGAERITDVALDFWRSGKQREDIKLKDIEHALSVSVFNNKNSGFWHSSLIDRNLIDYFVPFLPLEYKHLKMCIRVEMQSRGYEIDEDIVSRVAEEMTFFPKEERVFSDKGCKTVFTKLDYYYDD

Torsin-1A (Homo sapiens) [18] = molecular target: Torsin-1A (Homo sapiens) (UniProt O14656); experiment: torsin A mutant lysate binding on microarrays – cell lysate, small-molecule microarray, COS7 lysate, 635/667 nm fluorescence, primary screen (AID 1150); conditions: COS7 hTOR1A mutant lysate, 635 nm fluorescence, higher = more signal;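 also: score pools 667 nm emission and signal to noise measuring lysate protein binding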
[19] = test system: Sonic hedgehog protein (Shh); experiment: Sonic hedgehog microarray binding compounds – biochemical, small-molecule microarray, 635/667 nm fluorescence, primary screen (AID 1151); conditions: 635 nm fluorescence, higher = more signal;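 also: Shh protein binding to compounds spotted on small-molecule microarray slides; score combines spot fluorescence intensity with signal-to-noise across triplicate slides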

SMILES | composite z-score [1] | composite z-score [2] | composite z-score [3] | composite z-score [4] | composite z-score [5] | composite z-score [6] | z-score [7] | composite z-score (Lefty1) | composite z-score [8] | z-score [9] | composite z-score [10] | z-score [11] | z-score [12] | z-score [13] | z-score [14] | composite z-score [15] | composite z-score [16] | composite z-score (Torsin-1A (Homo sapiens) [17]) | composite z-score (Torsin-1A (Homo sapiens) [18]) | composite z-score [19]
CCCC=C(CCC)[C@@H](NS(=O)(=O)c1cccc2cccnc12)c1ccc(C(=O)OC)cc1 | 1.4 | 0.36 | 0.542 | 0.395 | 1.31 | 0.33 | 0.0272 | 0.162 | -0.0663 | 2.48 (inactive) | 3.01 | -0.0811 (inactive) | -0.124 (inactive) | -1.13 (inactive) | 0.0608 (inactive) | 0.358 | 2.04 | 0.361 | 0.0731 | -0.187
CCCNC(=O)[C@@H]1c2ccccc2C(=O)N(CC23CC4CC(CC(C4)C2)C3)[C@H]1c1ccc(CO)cc1 | 0.618 | 1.23 | 0.734 | 0.957 | 1.34 | 0.871 | -1.17 | 0.798 | 0.562 | 0.411 (inactive) | 0.435 | -4.68 (inactive) | -0.929 (inactive) | 0.764 (inactive) | -0.517 (inactive) | 0.673 | -0.118 | 0.92 | -0.0207 | 1.05
CCCCC(CC)C(O)C1C=CC2C(=O)NC(=O)C2N1Nc1ccccn1 (stereo not given) | 2.27 | 1.17 | 0.178 | 1 | 0.962 | -0.539 | 0.933 | 0.21 | 1.21 | -1.55 (inactive) | -0.129 | 0.683 (inactive) | -1.03 (inactive) | -0.322 (inactive) | -0.634 (inactive) | 0.91 | -0.0405 | 0.312 | 0.624 | -0.0493
C=CCN1C(=O)[C@@]2(O[C@@H](CCO)[C@H]([Si](C)(C)c3ccc(OC)cc3)[C@H]2C)c2cc(NC(=O)[C@H](C)O)ccc21 | 2.01 | 1.19 | 1.38 | 0.114 | 0.346 | 0.0211 | 2.74 | 0.582 | 0.98 | -0.676 (inactive) | 0.442 | -5.04 (inactive) | -0.856 (inactive) | 17.4 (active) | -0.213 (inactive) | 0.0832 | -0.0695 | 0.923 | 1.01 | 1.46
COc1cc(C(O)C2C=CC3C(=O)N(C)C(=O)C3N2NC(=O)OC(C)(C)C)cc(OC)c1OC (stereo not given) | 1.28 | 1.21 | 0.474 | 1.03 | 0.0314 | -0.0371 | -0.54 | -0.338 | 0.807 | 0.225 (inactive) | 0.653 | 0.778 (inactive) | 0.66 (inactive) | -0.326 (inactive) | 1.25 (inactive) | 0.671 | 0.798 | -0.146 | 0.727 | -0.32
C=CCOC(=O)[C@@H]1[C@H]2C(=O)O[C@H](c3ccccc3)[C@H](c3ccccc3)N2[C@H](c2ccc(OCCOC(=O)[C@H]3C[C@H]4C(=O)N[C@@H](Cc5ccccc5)C(=O)N4[C@H]3c3cccc(OCCO)c3)cc2)[C@@]12C(=O)Nc1ccc(I)cc12 | 1.51 | 1.2 | 0.819 | 0.464 | 1.42 | 1.72 | -1.37 | 1.33 | 0.548 | -3.65 (inactive) | 0.776 | -0.467 (inactive) | -0.787 (inactive) | 6.98 (inactive) | 11.6 (active) | 0.502 | 0.294 | 0.787 | 0.959 | 2.02
O=C1O[C@@H](c2ccccc2)[C@@H](c2ccccc2)N2[C@@H](c3ccc(O)cc3)[C@]3(C(=O)Nc4ccc(C#CC5=CCCCC5)cc43)[C@@H](C(=O)Nc3nc4ccccc4s3)[C@H]12 | 1.15 | 1.22 | 0.32 | 0.852 | 1.25 | 1.35 | -1.8 | 1.54 | 1.32 | -1.34 (inactive) | 0.61 | -1.77 (inactive) | -1.05 (inactive) | -1.02 (inactive) | -1.09 (inactive) | 1.26 | 1.37 | 0.828 | 0.221 | 1.59
Cc1ccc(N2C(=O)c3ccccc3[C@](C)(C(=O)NC(C)C)[C@@H]2c2ccc(CO)cc2)nc1 | -2.03 | -1.29 | -1.72 | -2.28 | -0.739 | -0.276 | 0.0388 | -2.28 | 0.654 | -1.01 (inactive) | -0.281 | 0.328 (inactive) | 0.306 (inactive) | 0.155 (inactive) | 0.521 (inactive) | -1.78 | -0.289 | -3.17 | 0.758 | -0.974
COC(=O)[C@@]1(Cc2ccccc2)[C@H]2c3cc(C(=O)N(C)C)n(Cc4ccccn4)c3C[C@H]2CN1C(=O)c1ccccc1 | 1.54 | 0.827 | 1.56 | 1.04 | -0.226 | -0.389 | -0.128 | -0.225 | 0.88 | 1.56 (inactive) | 0.283 | -1.16 (inactive) | -0.0189 (inactive) | 1.73 (inactive) | 1.42 (inactive) | 2.27 | 0.38 | -0.208 | 0.239 | -0.709
